Compounds without any hit were thinned out: in the full panel of roughly 83,000, 20% have a hit.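 Method: cells in 96-well plates; compound added at one concentration; 48 h incubation; percent growth measured; values under 10 scored active.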 Activity calls are given as the source filed them.
How the values were obtained:
Test in all cases: NCI-60 one-dose screen, 48 h (100 = growth as untreated, 0 = no growth, -100 = all killed)
Conditions in all cases: 10 µM unless noted
[1] = system: RPMI-8226 leukemia
[2] = system: OVCAR-8 ovarian
[3] = system: OVCAR-5 ovarian
[4] = system: OVCAR-4 ovarian
[5] = system: SK-OV-3 ovarian
[6] = system: OVCAR-3 ovarian
[7] = system: HS 578T breast
[8] = system: NCI/ADR-RES ovarian
[9] = system: T-47D breast
[10] = system: BT-549 breast
[11] = system: MDA-MB-435 melanoma
[12] = system: SW-620 colon
[13] = system: MCF7 breast
[14] = system: HCT-116 colon
[15] = system: KM12 colon
[16] = system: IGROV1 ovarian
[17] = system: HCC-2998 colon

Measured: growth

COc1ccc2c(c1)O/C(=C\c1cccc(OCC(=O)Nc3nc(C)c(C)s3)c1)C2=O
active: [1] -59.8% | [6] -33.1% | [8] -10.7% | [10] -81.9% | [12] -39% | [15] 1.92%
inactive: [2] 15.1% | [3] 12.7% | [4] 67.8% | [5] 101% | [7] 42.9% | [9] 75.7% | [11] 80% | [13] 93.8% | [14] 66.6%

O=c1[nH]nc(-c2ccccc2)c2c(-c3ccccc3)onc12
inactive: [1] 19.5% | [2] 54.3% | [3] 58.7% | [4] 64.1% | [5] 15.4% | [16] 13.2% | [8] 30.4% | [9] 20.1% | [10] 22.8% | [11] 16.7% | [12] 22.2% | [13] 25.6% | [17] 35.1% | [15] 29.8%
active: [6] -15.8%

Cn1cc2c(c1)-c1nc(Nc3ccccc3)ncc1CC2
inactive: [2] 79.6% | [3] 60% | [4] 69.3% | [5] 77.6% | [16] 58.6% | [6] 69.5% | [7] 78.4% | [8] 71.6% | [9] 40.7% | [10] 32.1% | [11] 70.3% | [12] 52.1% | [13] 25.2% | [14] 35.4% | [17] 50.7% | [15] 11.9%

O=C1/C(=C\c2cccnc2)SC(=S)N1CCc1ccc(O)cc1
active: [15] -3.09%
inactive: [2] 62.6% | [3] 58.8% | [4] 64% | [5] 96.4% | [16] 62.9% | [6] 35.7% | [7] 74.7% | [8] 47.9% | [9] 37.6% | [10] 72.2% | [11] 22.4% | [12] 44.4% | [13] 30.3% | [14] 15% | [17] 72.1%

c1ccc(Nc2nc(-c3ccccn3)cs2)nc1
inactive: [1] 14.6% | [2] 14.4% | [3] 53% | [5] 29.5% | [6] 39.7% | [7] 42.9% | [9] 26.4% | [10] 43.9% | [11] 30.9% | [12] 30.2% | [13] 14.7% | [14] 10.3% | [17] 38.3% | [15] 29%
active: [16] 9.37% | [8] -0.82%

Cc1ccc(-n2nc3c(c(C#N)c2=O)CC(c2ccccc2Cl)C([N+](=O)[O-])=C3O)cc1 (stereo unspecified)
inactive: [1] 83.2% | [2] 102% | [3] 108% | [4] 90.4% | [16] 90% | [6] 103% | [7] 94.7% | [8] 98.2% | [9] 73.4% | [10] 103% | [11] 102% | [12] 109% | [13] 94% | [14] 63.8% | [17] 113% | [15] 106%

CC1(C)CC(=O)C2=C(C1)N(c1ccc(OC(F)(F)F)cc1)C(N)=C(C#N)C2c1ccc(Cl)cc1 (stereo unspecified)
inactive: [2] 56.2% | [3] 91% | [4] 85% | [5] 62.7% | [16] 90.3% | [6] 94.5% | [7] 65.5% | [8] 87.6% | [9] 79.1% | [10] 109% | [11] 93.1% | [12] 101% | [13] 86% | [14] 68.4% | [17] 94.7% | [15] 86.9%

Fc1cnc(NC2CC2)nc1-c1cnc2ccc(N3CCOCC3)cn12
inactive: [5] 20.6%
active: [2] 9.65% | [3] -4.33% | [4] -1.69% | [16] 4.44% | [6] 4.44% | [7] -7.95% | [8] 7.33% | [9] 7.29% | [10] -5.41% | [11] 0.301% | [12] 5.59% | [13] 2.32% | [14] 3.97% | [17] 1.18% | [15] -2.57%

Cc1ccc(S(=O)(=O)N/N=C\c2cc(Cl)ccc2O)cc1
inactive: [1] 82.3% | [2] 91.2% | [4] 102% | [5] 63.3% | [16] 51% | [6] 115% | [7] 91.3% | [8] 71% | [9] 86% | [10] 91.7% | [11] 82% | [12] 81.4% | [13] 82.6% | [14] 48.2% | [15] 108%

From PubChem BioAssay (NCI)
